# According to PubChem BioAssay AID686948 (National Center for Advancing Translational Sciences (NCATS), 2013):
# Calls of active or inactive are those of the source. Calls follow the shape of the dose curve; as a rule, active = well fitted inhibition curve with a large enough effect; inactive = flat fitted curve, though single readings scatter.
# Target: Tyrosine-protein kinase Yes (Homo sapiens) (UniProt P07947)
# Test: qHTS for small molecule inhibitors of Yes1 kinase: Confirmatory screen on the cherrypicks
# Details: Recombinant Yes1, ADP-Glo luminescence, poly(E4Y) substrate
# From the text: The Src family of non-receptor protein tyrosine kinases contains nine members, including Yes1, Src, Fyn, Lyn, and […]. These kinases have important roles in a variety of cellular functions, such as cell proliferation, survival, and differentiation. Src, the most well characterized member of this family, has been previously identified as a proto-oncogene. […] In melanoma, it has been shown that Yes1, and not other family members, such as Src, is functionally involved in the malignant phenotype. Additionally, a recent study examining the downregulation of Yes1 by shRNA found significant effects on cell survival/growth for basal-like and Her2-positive breast cancers. […]
# Two microliter of Yes1 enzyme (columns 1-2, 5-48; Millipore, Billerica, MA) are dispensed into Greiner, white solid-bottom 1536-well assay plates; columns 3 and 4 receive buffer without Yes1 as a control for maximum inhibition. […] The production of ADP is then quantified by the ADP-Glo Kit (Promega, Madison, WI). First, 2 uL of the first kit reagent is added, and the reaction is incubated for 45 minutes; then, 4 uL of the second kit reagent are added and the reaction is incubated for 30 minutes at which time the luminescence is read on a Viewlux plate reader (Perkin-Elmer, Waltham, MA). […]
# Tyrosine-protein kinase Yes (Homo sapiens), sequence (P07947 whole entry, looked up): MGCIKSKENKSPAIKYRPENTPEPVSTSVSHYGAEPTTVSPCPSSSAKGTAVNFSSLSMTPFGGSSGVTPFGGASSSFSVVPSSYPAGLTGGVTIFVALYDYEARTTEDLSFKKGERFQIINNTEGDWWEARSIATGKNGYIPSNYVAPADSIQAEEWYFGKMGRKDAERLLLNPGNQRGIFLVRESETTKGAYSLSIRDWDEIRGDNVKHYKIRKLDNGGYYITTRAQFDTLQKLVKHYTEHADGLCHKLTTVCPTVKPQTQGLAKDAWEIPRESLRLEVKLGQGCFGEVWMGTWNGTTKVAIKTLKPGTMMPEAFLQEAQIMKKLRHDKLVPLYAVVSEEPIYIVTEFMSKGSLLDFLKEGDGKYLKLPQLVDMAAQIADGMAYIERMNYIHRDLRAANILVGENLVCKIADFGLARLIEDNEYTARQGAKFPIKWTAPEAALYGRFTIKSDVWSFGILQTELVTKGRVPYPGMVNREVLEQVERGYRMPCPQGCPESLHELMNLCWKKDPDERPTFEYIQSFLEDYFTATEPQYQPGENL
structure (smiles),measurement,value
c1cc(-c2cnn3cc(-c4ccc(OCCN5CCCCC5)cc4)cnc23)ccn1,Potency,196 nM (active)
